Assay results as given in the supplement of paper PMC8728848.
This is one part of a sample in which the strongest signals are shown more often than they occur.

Tested on: GlcNAc(b1-3)Gal(b1-4)GlcNAc(b1-3)Gal(b1-4)GlcNAc(b1-2)[GlcNAc(b1-3)Gal(b1-4)GlcNAc(b1-3)Gal(b1-4)GlcNAc(b1-6)]Man(a1-6)[GlcNAc(b1-3)Gal(b1-4)GlcNAc(b1-3)Gal(b1-4)GlcNAc(b1-2)Man(a1-3)]Man(b1-4)GlcNAc(b1-4)[Fuc(a1-6)]GlcNAc
Assay: glycan array binding signal (z-score within array); higher = stronger binding
Conditions: glycan notation: IUPAC condensed, linker removed
How it was run: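 The binding signal is a Z-score computed within each array and averaged over linkers. Arrays of the same protein sequence at different concentrations or buffers were also averaged together. Data originate from 3228 arrays in the Consortium for Functional Glycomics database, kept only where the protein sequence was available.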

Sequence of Avaren (Actinomycete K97) (chain, as listed by the source): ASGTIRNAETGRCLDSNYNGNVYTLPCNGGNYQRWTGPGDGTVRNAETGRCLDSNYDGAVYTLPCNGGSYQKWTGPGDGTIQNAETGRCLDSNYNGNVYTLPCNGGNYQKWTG

| Substance | glycan array binding signal (z-score) |
| --- | --- |
| Avaren (Actinomycete K97) | -0.046 |
| MpAFP RI GFP (Marinomonas primoryensis) | 1.29 |
| Siglec-8 (Homo sapiens), Q9NYZ4 | 0.434 |
